This note sets out measurements from PubChem BioAssay.

Active and inactive are the calls of the source.

A short description of assay [1]: small molecules captured by biotinylated probe aFSTL3 – biochemical, small-molecule microarray, fluorescence 635/667, stem cell growth factor project, primary screen (AID 1064).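 Further: measures binding of the biotinylated anti-FSTL3 antibody to printed compounds.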 Conditions: higher = more signal.
The nature of assay [2]: binders from COS7 lysate, DM2A8 probe, primary screen, torsin A project, cell lysate, small-molecule microarray, fluorescence 635/667 (AID 1065). The following applies: higher = more signal, COS7 lysate expressing mutant human TOR1A.
Assay [3] in a line: small molecules captured by biotinylated probe aFGF2 – biochemical, small-molecule microarray, fluorescence 635/667, stem cell growth factor project, primary screen (AID 1067).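 Further: measures binding of biotinylated aFGF2 protein to printed compounds on slides; z-score merges feature fluorescence and signal-to-noise across triplicate slides.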 Conditions: higher = more signal.
A short description of assay [4]: small molecules captured by biotinylated probe aFGF10 – biochemical, small-molecule microarray, fluorescence 635/667, stem cell growth factor project, primary screen (AID 1071).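 Further: score merges 667 nm spot intensity and signal to noise from triplicate slides.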 Conditions: higher = more signal.
The target in assay [5] is Neurogenic locus notch homolog protein 2 (Homo sapiens) (UniProt Q04721). As to the kind of experiment: small molecules binding Notch2 protein – biochemical, small-molecule microarray, 635 nm fluorescence, stem cell growth factors, primary screen (AID 1073). The following applies: higher = more signal.
Assay [6] addresses Pro-neuregulin-1, membrane-bound isoform (Homo sapiens) (UniProt Q02297). As to the kind of experiment: small molecules binding neuregulin-1 protein – biochemical, small-molecule microarray, fluorescence 635/667, psychiatric disease protein project, primary screen (AID 1075).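 Further: score combines 667 nm spot fluorescence with signal to noise.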 Conditions: NRG1 binding, 635 nm fluorescence, higher = more signal.
In assay [7] the test system is Neuregulin-1 EGF-like domain. As to the kind of experiment: small molecules binding NRG1 EGF domain – biochemical, small-molecule microarray, 635 nm fluorescence, primary screen (AID 1081).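 Further: binding of the protein to compounds printed on small-molecule microarray slides.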 Conditions: higher = more signal.
Assay [8] in a line: FRG1 expression reporter modulators in myotubes – cell-based, C2C12 myotubes, firefly/Renilla luciferase, luminescence, FRG1 inhibition for FSHD, primary screen (AID 1084). Conditions: FRG1 promoter luciferase, higher = more signal, called active from +8 up or from −8 down.
Assay [9] in a line: small molecules captured by biotinylated probe aFST – biochemical, small-molecule microarray, fluorescence 635/667, stem cell growth factor project, primary screen (AID 1086).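 Further: score merges 667 nm fluorescence with signal-to-noise of each printed compound spot.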 Conditions: higher = more signal.
The nature of assay [10]: binders of probe aHhip on microarray, primary screen, stem cell growth factor project, biochemical, small-molecule microarray, fluorescence 635/667 (AID 1087).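 Further: score merges spot fluorescence at 667nm with spot signal to noise ratio.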 Conditions: higher = more signal.
For assay [11], the system named is PRMT1 (protein arginine N-methyltransferase 1). As to the kind of experiment: small molecules binding arginine methyltransferase PRMT1 – biochemical, small-molecule microarray, 635 nm fluorescence, primary screen (AID 1088).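 Further: binding of Prmt1 protein to compounds spotted on small-molecule microarray slides.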 The following applies: higher = more signal.
A short description of assay [12]: growth effects on S. cerevisiae YJM789 – YJM789 clinical isolate, OD600, 24 h, basal, primary screen (AID 1089).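 Further: growth of clinical yeast isolate S. cerevisiae YJM 789 seeded 1000 cells per well; test concentration not given here.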 The following applies: higher = more signal, called active from +8 up or from −8 down.
Assay [13] can be described thus: S. pombe growth modifiers, basal conditions – strain 972, OD600, 24 h, no modulator, primary screen (AID 1090).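 Further: basal condition with compound alone and no growth modifier present; test concentration not given here.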 Conditions: S. pombe 972 growth, higher = more signal, called active from +8 up or from −8 down.
Assay [14] is described as follows: budding yeast growth modifiers under rapamycin – strain BY4716, OD600, 96 h, primary screen (AID 1091). Further: test concentration not given here. The following applies: S. cerevisiae BY4716 + rapamycin, higher = more signal, called active from +8 up or from −8 down.
In assay [15] the target is Torsin-1A-interacting protein 2 (Homo sapiens) (UniProt Q8NFQ8). As to the kind of experiment: small molecules binding lysate-expressed LULL1 – cell lysate, human LULL1 lysate, 635/667 nm fluorescence, primary screen (AID 1092).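 Further: probe is lysate of COS7 cells overexpressing human LULL1; score merges per-feature 667 nm fluorescence with signal-to-noise.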 The following applies: small-molecule microarray, hLULL1 lysate binding, 635 nm fluorescence; higher = more signal.
Sequence of Torsin-1A-interacting protein 2 (Homo sapiens) (Q8NFQ8 whole entry, looked up): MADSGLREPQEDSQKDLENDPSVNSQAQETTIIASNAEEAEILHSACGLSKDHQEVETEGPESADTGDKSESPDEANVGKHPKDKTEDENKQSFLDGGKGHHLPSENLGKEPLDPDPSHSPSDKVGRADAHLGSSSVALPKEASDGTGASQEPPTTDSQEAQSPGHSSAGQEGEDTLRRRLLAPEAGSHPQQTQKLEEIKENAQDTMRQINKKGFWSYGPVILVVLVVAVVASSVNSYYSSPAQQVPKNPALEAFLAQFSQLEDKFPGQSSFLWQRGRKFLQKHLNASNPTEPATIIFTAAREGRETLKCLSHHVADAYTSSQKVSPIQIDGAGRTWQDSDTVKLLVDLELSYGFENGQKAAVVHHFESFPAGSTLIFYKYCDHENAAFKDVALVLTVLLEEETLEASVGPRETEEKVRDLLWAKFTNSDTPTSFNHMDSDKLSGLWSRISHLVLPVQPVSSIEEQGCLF
The nature of assay [16]: optical density change of DRC41 E. coli – strain DRC41, OD650, 24 h, E. coli filamentation project, primary screen (AID 1093).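 Further: MC1000 strain lacking acrAB efflux and sulA so SOS filamentation is blocked; test concentration not given here.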 The following applies: E. coli DRC41 growth, higher = more signal, called active from +8 up or from −8 down.
The nature of assay [17]: probe aLefty2 binding to arrayed compounds – biochemical, biotinylated probe, 635/667 nm fluorescence, primary screen (AID 1094).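 Further: score merges spot fluorescence near 667 nm with spot signal-to-noise ratio.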 Conditions: small-molecule microarray, higher = more signal.
The test system of assay [18] is Noggin (protein binding on small-molecule microarray). As to the kind of experiment: small molecules binding Noggin protein – biochemical, 635/667 nm fluorescence, primary screen (AID 1095).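 Further: score merges 667 nm feature fluorescence with signal to noise over triplicate slides.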 Conditions: 635 nm fluorescence, higher = more signal.
In assay [19] the target is Neurogenic locus notch homolog protein 3 (Homo sapiens) (UniProt Q9UM47). As to the kind of experiment: small molecules binding NOTCH3 protein – biochemical, 635/667 nm fluorescence, primary screen (AID 1096). Conditions: small-molecule microarray, 635 nm fluorescence, higher = more signal.
Sequence of Neurogenic locus notch homolog protein 3 (Homo sapiens) (Q9UM47 whole entry, looked up): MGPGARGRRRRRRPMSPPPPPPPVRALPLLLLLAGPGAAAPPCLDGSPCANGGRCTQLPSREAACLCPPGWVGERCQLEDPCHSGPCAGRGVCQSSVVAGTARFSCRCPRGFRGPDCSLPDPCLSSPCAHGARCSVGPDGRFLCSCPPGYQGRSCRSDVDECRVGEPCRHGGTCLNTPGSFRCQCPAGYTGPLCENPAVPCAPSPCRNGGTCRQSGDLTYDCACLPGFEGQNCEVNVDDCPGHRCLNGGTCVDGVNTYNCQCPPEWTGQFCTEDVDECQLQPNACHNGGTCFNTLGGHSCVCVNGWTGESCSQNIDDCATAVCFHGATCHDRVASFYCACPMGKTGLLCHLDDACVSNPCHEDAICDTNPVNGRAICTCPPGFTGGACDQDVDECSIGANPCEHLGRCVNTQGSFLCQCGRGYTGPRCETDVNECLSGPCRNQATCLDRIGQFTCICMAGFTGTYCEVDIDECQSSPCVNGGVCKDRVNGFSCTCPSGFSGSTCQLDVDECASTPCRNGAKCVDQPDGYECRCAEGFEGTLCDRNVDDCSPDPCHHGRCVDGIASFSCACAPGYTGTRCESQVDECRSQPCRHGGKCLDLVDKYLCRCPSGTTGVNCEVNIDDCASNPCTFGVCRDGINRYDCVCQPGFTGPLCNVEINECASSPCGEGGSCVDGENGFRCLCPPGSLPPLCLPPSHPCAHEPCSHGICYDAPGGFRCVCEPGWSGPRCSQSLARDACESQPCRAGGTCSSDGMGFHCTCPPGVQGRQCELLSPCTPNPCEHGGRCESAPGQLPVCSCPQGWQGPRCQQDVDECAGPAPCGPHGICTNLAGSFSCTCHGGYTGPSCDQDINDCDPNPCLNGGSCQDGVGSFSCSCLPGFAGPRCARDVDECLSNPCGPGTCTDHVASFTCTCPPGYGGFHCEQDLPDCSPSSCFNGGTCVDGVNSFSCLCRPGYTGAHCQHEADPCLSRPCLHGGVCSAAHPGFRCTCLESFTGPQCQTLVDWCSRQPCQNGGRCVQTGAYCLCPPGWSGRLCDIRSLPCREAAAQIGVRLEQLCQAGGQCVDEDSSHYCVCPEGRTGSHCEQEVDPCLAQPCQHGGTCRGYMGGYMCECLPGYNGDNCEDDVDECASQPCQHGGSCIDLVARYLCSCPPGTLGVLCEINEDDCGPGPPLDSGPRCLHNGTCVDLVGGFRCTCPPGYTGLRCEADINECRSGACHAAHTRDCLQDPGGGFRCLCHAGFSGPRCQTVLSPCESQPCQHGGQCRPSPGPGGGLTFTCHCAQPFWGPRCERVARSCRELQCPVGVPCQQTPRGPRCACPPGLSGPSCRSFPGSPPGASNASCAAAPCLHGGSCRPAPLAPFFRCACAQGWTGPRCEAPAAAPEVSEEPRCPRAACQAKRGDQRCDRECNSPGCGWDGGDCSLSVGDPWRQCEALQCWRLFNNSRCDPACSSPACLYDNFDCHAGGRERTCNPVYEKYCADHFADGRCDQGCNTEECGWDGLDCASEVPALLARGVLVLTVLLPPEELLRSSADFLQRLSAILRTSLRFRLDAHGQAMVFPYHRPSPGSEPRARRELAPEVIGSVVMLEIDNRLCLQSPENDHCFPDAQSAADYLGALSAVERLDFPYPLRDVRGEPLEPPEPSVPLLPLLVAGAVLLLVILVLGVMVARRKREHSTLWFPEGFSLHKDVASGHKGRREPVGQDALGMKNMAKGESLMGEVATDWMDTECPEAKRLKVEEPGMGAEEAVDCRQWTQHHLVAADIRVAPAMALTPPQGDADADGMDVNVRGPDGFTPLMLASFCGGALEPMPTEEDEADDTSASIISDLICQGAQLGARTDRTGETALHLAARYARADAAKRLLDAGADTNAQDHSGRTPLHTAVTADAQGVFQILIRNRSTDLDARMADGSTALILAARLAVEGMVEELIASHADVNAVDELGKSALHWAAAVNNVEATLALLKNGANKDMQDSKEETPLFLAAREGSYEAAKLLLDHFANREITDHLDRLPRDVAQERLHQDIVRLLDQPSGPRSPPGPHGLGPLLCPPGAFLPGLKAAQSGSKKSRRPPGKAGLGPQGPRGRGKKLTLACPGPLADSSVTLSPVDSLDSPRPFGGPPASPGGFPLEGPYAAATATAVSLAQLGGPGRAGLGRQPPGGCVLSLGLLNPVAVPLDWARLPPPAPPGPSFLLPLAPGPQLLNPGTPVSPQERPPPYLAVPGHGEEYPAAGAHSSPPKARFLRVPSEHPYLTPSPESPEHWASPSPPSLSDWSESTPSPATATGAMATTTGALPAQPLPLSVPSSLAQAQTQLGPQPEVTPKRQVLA
Assay [20] in a line: probe aEGFR binding to arrayed compounds – biochemical, biotinylated probe, 635/667 nm fluorescence, primary screen (AID 1097).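 Further: probe is a biotinylated anti-EGFR antibody binding compounds printed on slides; score combines fluorescence near 667 nm and signal to noise of each spot.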 The following applies: small-molecule microarray, higher = more signal.

Sequence of Pro-neuregulin-1, membrane-bound isoform (Homo sapiens) (Q02297 whole entry, looked up, the tested form may be a part, canonical isoform): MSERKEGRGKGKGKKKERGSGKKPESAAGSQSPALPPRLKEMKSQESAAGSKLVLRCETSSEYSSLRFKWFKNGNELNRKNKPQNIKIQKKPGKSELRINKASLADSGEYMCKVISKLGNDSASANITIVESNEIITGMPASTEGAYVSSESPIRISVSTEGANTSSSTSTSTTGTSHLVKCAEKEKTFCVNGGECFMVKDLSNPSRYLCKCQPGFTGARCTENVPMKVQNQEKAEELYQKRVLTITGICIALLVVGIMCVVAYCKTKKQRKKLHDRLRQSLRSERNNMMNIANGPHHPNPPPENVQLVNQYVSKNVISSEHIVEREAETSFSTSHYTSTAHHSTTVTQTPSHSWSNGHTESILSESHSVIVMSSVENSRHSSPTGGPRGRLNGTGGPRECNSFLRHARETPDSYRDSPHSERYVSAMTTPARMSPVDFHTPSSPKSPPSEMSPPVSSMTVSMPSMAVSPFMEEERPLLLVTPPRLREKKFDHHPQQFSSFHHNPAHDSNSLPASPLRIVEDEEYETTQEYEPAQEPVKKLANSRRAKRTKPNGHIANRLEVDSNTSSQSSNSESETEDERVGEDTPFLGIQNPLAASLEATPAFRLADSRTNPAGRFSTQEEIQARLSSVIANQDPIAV

Turning to `C=CCC(OC(C)=O)[C@@H]1[C@@H](N(Cc2ccc(-c3cccc(C(F)(F)F)c3)o2)C(=O)c2cccc3ccccc23)c2cc(OCCCO)ccc2N1C(=O)Cc1ccc(OC)cc1` (stereo not given in full), the composite z-score is -0.238 in [1]; -0.125 in [2]; -0.143 in assay [3]; -0.0597 in [4]; -0.386 in assay [5]; 0.0701 in assay [6]. Besides, the composite z-score in assay [7] was -0.398; in assay [9] it was 0.378; in assay [10], -0.179; in assay [11], 0.224; in assay [15] it was 0.648; in assay [17] it was 0.0054. In addition, the figures for the composite z-score in assay [18], in assay [19] and in assay [20] were 0.266, 0.263 and -0.133, respectively. Moreover, the z-score in [8] was 0.317 (inactive); in [12] it was 0.504 (inactive); in assay [13], -0.117 (inactive); in assay [14], -0.296 (inactive); in assay [16] it was 0.776 (inactive).
As for `CCOC(=O)C[C@H]1[C@H](OC(=O)c2ccc(-c3ccccc3)cc2)[C@@H](NC(=O)CC(C)C)c2cc(OCCCO)ccc2N1C(=O)c1ccccc1`, the composite z-score in assay [1] is -0.308; in assay [2], -0.288; in assay [3] it was -0.0236; in assay [4], 0.311; in [5], 0.623; in [6] it was -0.037. The composite z-score in assay [7] is 0.648; in assay [9] it was 0.547; in assay [10] it was -0.217; in assay [11], 0.468; in assay [15], 1.49; in assay [17] it was -0.107. The composite z-score in [18] amounted to 0.49; in [19], 0.952; in [20] it was 0.048. Further, the z-score is -0.165 (inactive) in assay [8]; 0.72 (inactive) in [12]; 1.4 (inactive) in assay [13]; 1.38 (inactive) in assay [14]; -0.513 (inactive) in assay [16].
As to `Cc1cccc([C@H]2C[C@H]3C(Br)=C[C@@H]2C(=O)[C@]32CO2)c1`, the composite z-score in assay [1] was 0.165; in assay [2], 0.0316; in [3] it was -0.182; in assay [4] it was -0.228; in assay [5], -0.0632; in assay [6], -0.424. Besides, the composite z-score in assay [7] was -0.779; in assay [9], -0.264; in [10] it was -0.0169; in [11], -0.373; in assay [15], -0.831; in [17], -0.0416. Besides, the results for the composite z-score in assay [18], in [19] and in assay [20] were -0.329, -0.867 and -0.626, respectively. Moreover, the z-score was 1.02 (inactive) in [8]; -0.749 (inactive) in assay [12]; -20.5 (active) in assay [13]; -1.2 (inactive) in assay [14]; 0.779 (inactive) in assay [16].
For the compound `COc1ccc(C(O)C2C=CC3C(=O)N(c4ccccc4)C(=O)C3N2Nc2ccc(C(C)C)cc2)c2ccccc12` (stereo not given), the composite z-score is -0.0766 in assay [1]; 0.309 in assay [2]; 0.0442 in assay [3]; 0.7 in assay [4]; 1.59 in [5]; 1.49 in assay [6]. For the same compound, the composite z-score in [7] is 1.16; in assay [9], 1.83; in assay [10], -0.148; in assay [11], 1.56; in [15], 3.61; in [17], 0.204. The composite z-score in assay [18] was 0.0754; in assay [19] it was 1.07; in assay [20], -0.0019. Further, the z-score in [8] is -1.31 (inactive); in assay [12], 0.254 (inactive); in assay [13] it was 0.227 (inactive); in assay [14], -0.519 (inactive); in assay [16], -1.08 (inactive).
In the case of `[N-]=[N+]=Nc1ccccc1C[C@]1(C(=O)NCc2ccccc2)COC(c2ccc(OCCCO)cc2)=N1`, the composite z-score in assay [1] worked out at 0.191; in assay [2], 0.666; in [3], 0.113; in [4] it was 1.27; in assay [5], 0.777; in assay [6] it was 1.24. Also, the composite z-score in assay [7] is 1.21; in assay [9] it was 0.892; in assay [10], -0.207; in assay [11], 1.32; in assay [15], 3.33; in [17] it was 0.0573. Moreover, the composite z-score in assay [18] is 0.544; in assay [19], 1.08; in assay [20], -0.0669. Besides, the z-score in assay [8] was -1.36 (inactive); in [12], 1.04 (inactive); in assay [13] it was 0.184 (inactive); in assay [14], 32.1 (active); in assay [16], 1.04 (inactive).
